Pol beta inh – qHTS Assay for Inhibitors of DNA Polymerase Beta; P06746; Pol beta primer extension/strand displacement, fluorescence kinetic; hit rate 1.3% among 340,000; AID 485314, 2010; Potency, µM (highest dose often 114 µM), for inactives: at the highest dose activity change, negative = inhibition, actives largely listed as inhibitors; also: % is scaled to controls: 0 for no effect and ±100 for the full control effect
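Human Pol beta at 10 nM; strand-displacement substrate 50 nM final. Compound exposure 15 min at room temperature before start, reaction 10 min at room temperature.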
FEN1 inhibitor – qHTS Assay for the Inhibitors of Human Flap endonuclease 1 (FEN1); P39748; Recombinant FEN1 flap cleavage, fluorescence, 15 min; Potency, µM (top dose mostly 114 µM), for the others: top-dose activity change, negative = inhibition, actives largely listed as inhibitors; hit rate 0.35% among 390,000; AID 588795, 2011; also: % is scaled to controls: 0 for no effect and ±100 for the full control effect; nearly all actives have a fitted effect of over 65% in size
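FEN1 at 10 nM, compound pretreatment for 15 min (room temperature), 50 nM final substrate to initiate; endpoint reads at 0 and 15 min; DMSO-only plates used as vehicle background.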
Tb PGK inh – qHTS Assay to Find Inhibitors of Phosphoglycerate Kinase | hit rate 0.043% among 380,000 | Potency, µM (doses to about 57.5 µM), for inactives: top-dose activity change, negative = inhibition, most hits filed as inhibitors | PGK/GAPDH coupled, Kinase-Glo luminescence, 60 min; also: % is scaled to controls: 0 for no effect and ±100 for the full control effect; nearly all actives have a fitted effect of over 60% in size
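Recombinant glycosomal PGK reaction used 1,3-bisphosphoglycerate generated in-well by GAPDH (100nM final) in 100mM TEA pH 7.6, 5mM MgCl2, 0.01% Tween-20. After 60 minutes at room temperature, ATP was read by Kinase-Glo Plus luminescence end-point.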
POLI inh – qHTS for Inhibitors of Polymerase Iota | DNA polymerase iota (Homo sapiens), Q9UNA4 | Pol iota fluorescent replication assay, 10 min | Potency, µM (titrated, usually from 115 µM), for inactives: top-dose activity, negative = inhibition, actives largely listed as inhibitors | hit rate 1% among 390,000 | AID 588590, 2011
Target sequence (Q9UNA4 whole entry, looked up): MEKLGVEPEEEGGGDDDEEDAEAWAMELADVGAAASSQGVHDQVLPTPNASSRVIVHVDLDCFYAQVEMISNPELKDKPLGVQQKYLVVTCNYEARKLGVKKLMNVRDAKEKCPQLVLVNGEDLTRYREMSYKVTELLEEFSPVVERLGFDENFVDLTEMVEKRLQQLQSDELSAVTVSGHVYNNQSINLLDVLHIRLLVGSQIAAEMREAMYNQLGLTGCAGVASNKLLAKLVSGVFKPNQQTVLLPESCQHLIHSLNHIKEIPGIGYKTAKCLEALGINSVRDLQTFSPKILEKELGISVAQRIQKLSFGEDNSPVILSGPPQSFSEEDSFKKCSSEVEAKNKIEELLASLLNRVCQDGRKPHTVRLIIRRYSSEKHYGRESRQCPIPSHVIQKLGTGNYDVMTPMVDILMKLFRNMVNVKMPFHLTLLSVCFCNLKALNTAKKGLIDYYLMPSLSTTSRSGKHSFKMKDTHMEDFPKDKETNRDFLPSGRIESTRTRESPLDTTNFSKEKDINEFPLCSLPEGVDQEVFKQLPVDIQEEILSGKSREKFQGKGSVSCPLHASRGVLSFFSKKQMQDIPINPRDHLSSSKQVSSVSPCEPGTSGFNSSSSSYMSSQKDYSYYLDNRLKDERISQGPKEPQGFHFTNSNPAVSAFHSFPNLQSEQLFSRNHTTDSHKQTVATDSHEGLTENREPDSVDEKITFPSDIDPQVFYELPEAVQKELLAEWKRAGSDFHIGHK
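Pol iota at 10 nM preincubated 15 min with compounds at room temperature; reaction started with fluorescent substrate, 50 nM final. Fluorescence read kinetically at 0 and 10 min; buffer-only wells as negative control.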
Pol kappa inh-1 – qHTS for Inhibitors of Polymerase Kappa. hit rate 0.53% among 400,000. Potency, µM (titrated, usually from 107 µM), without a hit: top-dose activity, negative = inhibition, usual class: inhibitors. purified Pol kappa, fluorescent DNA synthesis assay, 10 min; also: % is scaled to controls: 0 for no effect and ±100 for the full control effect
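10 nM Pol kappa was preincubated with compounds for 15 min at room temperature. Reaction started with 50 nM (final) substrate. Fluorescence read kinetically at 0 and 10 min.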
Pol eta inh-1 – qHTS for Inhibitors of Polymerase Eta; DNA polymerase eta (Homo sapiens), Q9Y253; recombinant Pol eta, fluorescent DNA replication assay; Potency, µM (doses to about 114 µM), for the others: at the highest dose activity change, negative = inhibition, most hits filed as inhibitors; hit rate 1.2% among 390,000; AID 588591, 2011; also: % is scaled to controls: 0 for no effect and ±100 for the full control effect
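Fluorescent replication assay: 50 nM final substrate added after a 15 min room-temperature compound preincubation with 10 nM enzyme. Signal taken at 0 min and again at 10 min.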
HEK293 viability – Secondary Assay for Inhibitors of Human Galactokinase (GALK): HEK-293 Cell Viability Assay; HEK-293 viability, ATP luminescence (CellTiter-Glo), 24/48 h; Potency, µM (titrated, usually from 46.1 µM), for the others: at the highest dose activity change, negative = cytotoxicity, hits mostly inhibitors; shares compounds with Pol eta inh-1; hit rate 10% among 170; also: % is scaled to controls: 0 for no effect and ±100 for the full control effect
Pol kappa inh-2 – qHTS for Inhibitors of Polymerase Kappa: Confirmatory Assay for Cherry-picked Compounds | shares compounds with Pol eta inh-1 | purified Pol-kappa, fluorescent strand-displacement substrate | Potency, µM, hits mostly inhibitors | hit rate 76% among 920
Pol eta inh-2 – qHTS for Inhibitors of Polymerase Eta: Confirmatory Assay for Cherry-picked Compounds; shares compounds with Pol eta inh-1; Pol eta primer extension, TAMRA/BHQ fluorescence, 10 min; Potency, µM, most hits filed as inhibitors; hit rate 64% among 2,600; AID 720502, 2013
* hit, by the source's call; i = inactive; ? = inconclusive; . = no result shown; [ ] = remark or other dose. Compounds with a hit are over-represented: about 2.4% of the library has one in this group of screens. Calls follow the shape of the dose curve; as a rule, active = well fitted curve in the direction sought with a large enough effect; inconclusive = small, poorly fitted or top-dose-only effect, or another doubt; inactive = no such curve, though single readings can be large; an effect the other way counts as inactive or inconclusive. Potency is read from the fitted curve at half-maximal effect.

SMILES	Pol beta inh	FEN1 inhibitor	Tb PGK inh	POLI inh	Pol kappa inh-1	Pol eta inh-1	Pol eta inh-2	others
O=C(Nc1ccc2nc(-c3ccco3)c(-c3ccco3)nc2c1)N1CCN(c2ccccn2)CC1	1.6µM*	?	-8%	3.2µM*	28µM*	3.2µM*	?
COc1ccccc1NC(=O)c1ccc(NC(=O)CSc2nc(N)cc(=O)[nH]2)cc1	.	20%	-4%	-14%	-7%	3%	.
CC1(C)CC(=O)C2=C(C1)NC(Nc1nc3ccccc3o1)=NC2c1ccccc1 (stereo unspecified)	.	-6%	.	14%	0%	.	.	HEK293 viability=-11%
COC(=O)/C=C1\SC(=NC(=O)c2ccc(-c3ccccc3)cc2)NC1=O	.	-13%	-8%	?	-33%	50µM*	?
CC1(C)CC(=O)C2=C(C1)NC(Nc1nc3ccccc3o1)=NC2c1cccc(F)c1 (stereo unspecified)	.	8%	.	36%	-23%	.	.	HEK293 viability=-3%
Cc1cccc(C(=O)Nc2cccc(OCc3cc(=O)n4c(C)csc4n3)c2)c1	?	-1%	-13%	43%	-16%	-17%	.
Cc1csc(=O)n1CCC(=O)OCC(=O)Nc1ncc(Cl)cc1Cl	.	14%	-22%	?	?	22µM*	?	Pol kappa inh-2=21*
O=C(O)c1c(C(=O)O)c(-c2ccc(Cl)c(Cl)c2)n2c1CSC2	?	-26%	-7%	?	-45%	50µM*	.	Pol kappa inh-2=38*
Cc1ccccc1NC(=O)/C(C#N)=C/c1ccc[nH]1	22%	-4%	i	28%	-3%	-5%	.
CCOC(=O)c1cc2c(=O)n3cccc(C)c3nc2n(Cc2ccco2)c1=NC(=O)c1cccnc1	35µM*	-21%	-10%	?	?	20µM*	?
Cc1cccc(-n2c(O)c(C=Nc3ccccc3-c3n[nH]c(=S)[nH]c3=O)c3ccccc3c2=O)n1	-1%	-7%	i	7%	-8%	-11%	.
CN(C)C(=O)c1ccc(-c2ccc3ncnc(N4CCOCC4)c3c2)cc1	.	.	.	.	12%[60.1 µM]	.	.
O=C(NCCS(=O)(=O)N1CCN(c2cccc(Cl)c2)CC1)C(c1ccccc1)c1ccccc1	1%	11%	2%	11%	-6%[60.1 µM]	3%	.
O=C(O)CN1C(=O)/C(=C/c2ccc(-c3cccc(Cl)c3)o2)SC1=S	.	.	.	.	.	.	?	Pol kappa inh-2=34*
CCN(CC)Cc1cc(O)c(CN(CC)CC)cc1O	3.5µM*	?	-26%	?	8.9µM*	50µM*	?
CC1=Nc2ccc(C)cc2/C1=C/c1c(N)n2nc(CC(=O)N3CCOCC3)sc2nc1=O	-1%	1%	-7%	26%	-6%	-20%	.
Cc1cc2nc(-c3cccnc3SCC(=O)NC3CC3)[nH]c2cc1C	-17%	.	.	.	.	.	.
Cc1ccccc1NC(=O)CSc1nc2c(oc3ccccc32)c(=O)n1Cc1ccco1	4%	13%	-2%	3%	2%	-2%	.
COc1ccccc1NC(=O)Cn1c(=O)n(Cc2cccs2)c(=O)c2cccnc21	-9%	-10%	5%	12%	7%	-16%	.
COc1ccc(CCNC(=O)C(=O)NCC(c2ccco2)S(=O)(=O)c2ccccc2)cc1OC (stereo unspecified)	-20%	-5%	i	25%	-9%[60.1 µM]	-9%	.
CCCCN(C)CCNC(=O)c1ccc(Cn2c(=O)[nH]c3cc(OC)c(OC)cc3c2=O)cc1	31%	-23%	-9%	-12%	3%	4%	.
Cc1ccc(C)c(N2CCN(C(=O)CCS(=O)(=O)c3cc(Br)cc4c3N(C(=O)C3CC3)CC4)CC2)c1	4%	-3%	-3%	-6%	5%	-3%	.
CN(C)N=Nc1ccc(/C=C2\C=Cc3ccccc32)cc1	.	-12%	.	5%	-7%	.	.
CCc1ccc(NC(=O)Cn2c(SCc3ccc(C)cc3)nc3ccncc32)cc1	.	7%	.	?	-10%	.	.
COc1ccc(S(=O)(=O)N2CCOCC2)cc1NC(=O)COC(=O)c1[nH]c(C)c(C(C)=O)c1C	.	-4%	1%	-20%	-21%	2%	.
SMILES	Pol beta inh	FEN1 inhibitor	Tb PGK inh	POLI inh	Pol kappa inh-1	Pol eta inh-1	Pol eta inh-2	others
COc1cccc(NS(=O)(=O)c2ccc3[nH]cc(C(=O)N4CCCC4)c(=O)c3c2)c1	?	5%	-6%	-5%	-16%	-1%	.
COc1cc(C=C2C(=O)c3ccccc3C2=O)ccc1O	-3%	-5%	-16%	?	-19%	-4%	.
CCOC(=O)CN1C(=O)S/C(=C/c2cccc([N+](=O)[O-])c2O)C1=O	-23%	2%	-15%	4%	-4%	-13%	.
CC(C)CN(C(=O)COC(=O)c1ccc([N+](=O)[O-])s1)c1c(N)n(Cc2ccccc2)c(=O)[nH]c1=O	.	-19%	-2%	-22%	-8%	4%	.
CC1=Nc2cc(C(=O)NC3CCCC3)ccc2Sc2ccc(Br)cc21	21%	-19%	3%	8%	-11%	-12%	.
COc1cc(C(CC(=O)N2CCCC2)c2c(OC)cc(OC)c3ccc(=O)oc23)cc(OC)c1OC (stereo unspecified)	?	1%	-10%	?	?	32µM*	85*
COc1cccc2cc(C(=O)C3=C(O)C(=O)N(CCN4CCOCC4)C3c3cccc(Cl)c3)oc12 (stereo unspecified)	3%	-3%	-3%	-21%	-14%	28µM*	17*

Compound activity (PubChem BioAssay)
